Experiment [1] concerns PRMT1 (protein arginine N-methyltransferase 1). Briefly: small molecules binding arginine methyltransferase PRMT1 – biochemical, small-molecule microarray, 635 nm fluorescence, primary screen (AID 1088).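 Also: binding of Prmt1 protein to compounds spotted on small-molecule microarray slides.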 The following applies: higher = more signal.
Experiment [2] can be described thus: growth effects on S. cerevisiae YJM789 – YJM789 clinical isolate, OD600, 24 h, basal, primary screen (AID 1089).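 Also: growth of clinical yeast isolate S. cerevisiae YJM 789 seeded 1000 cells per well; test concentration not given here.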 The note with it: higher = more signal, called active from +8 up or from −8 down.
The nature of experiment [3]: S. pombe growth modifiers, basal conditions – strain 972, OD600, 24 h, no modulator, primary screen (AID 1090).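 Also: basal condition with compound alone and no growth modifier present; test concentration not given here.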 The note with it: S. pombe 972 growth, higher = more signal, called active from +8 up or from −8 down.
Experiment [4] in a line: budding yeast growth modifiers under rapamycin – strain BY4716, OD600, 96 h, primary screen (AID 1091). Also: test concentration not given here. The note with it: S. cerevisiae BY4716 + rapamycin, higher = more signal, called active from +8 up or from −8 down.
Experiment [5] addresses Torsin-1A-interacting protein 2 (Homo sapiens) (UniProt Q8NFQ8). Briefly: small molecules binding lysate-expressed LULL1 – cell lysate, human LULL1 lysate, 635/667 nm fluorescence, primary screen (AID 1092).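 Also: probe is lysate of COS7 cells overexpressing human LULL1; score merges per-feature 667 nm fluorescence with signal-to-noise.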 The note with it: small-molecule microarray, hLULL1 lysate binding, 635 nm fluorescence; higher = more signal.
The nature of experiment [6]: optical density change of DRC41 E. coli – strain DRC41, OD650, 24 h, E. coli filamentation project, primary screen (AID 1093).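 Also: MC1000 strain lacking acrAB efflux and sulA so SOS filamentation is blocked; test concentration not given here.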 The note with it: E. coli DRC41 growth, higher = more signal, called active from +8 up or from −8 down.
The nature of experiment [7]: probe aLefty2 binding to arrayed compounds – biochemical, biotinylated probe, 635/667 nm fluorescence, primary screen (AID 1094).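 Also: score merges spot fluorescence near 667 nm with spot signal-to-noise ratio.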 The note with it: small-molecule microarray, higher = more signal.
Experiment [8] relates to Noggin (protein binding on small-molecule microarray). Briefly: small molecules binding Noggin protein – biochemical, 635/667 nm fluorescence, primary screen (AID 1095).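 Also: score merges 667 nm feature fluorescence with signal to noise over triplicate slides.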 The note with it: 635 nm fluorescence, higher = more signal.
Experiment [9] deals with Neurogenic locus notch homolog protein 3 (Homo sapiens) (UniProt Q9UM47). Briefly: small molecules binding NOTCH3 protein – biochemical, 635/667 nm fluorescence, primary screen (AID 1096). The note with it: small-molecule microarray, 635 nm fluorescence, higher = more signal.
A short description of experiment [10]: probe aEGFR binding to arrayed compounds – biochemical, biotinylated probe, 635/667 nm fluorescence, primary screen (AID 1097).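 Also: probe is a biotinylated anti-EGFR antibody binding compounds printed on slides; score combines fluorescence near 667 nm and signal to noise of each spot.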 The following applies: small-molecule microarray, higher = more signal.
Experiment [11] concerns Plasmodium falciparum Sir2 (PF13_0152, Sir2A). The experiment can be described thus: Plasmodium falciparum Sir2A binding compounds – biochemical, small-molecule microarray, 635 nm fluorescence, primary screen (AID 1098).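 Also: score merges spot fluorescence intensity with its signal-to-noise ratio.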 The note with it: fluorescence 635 nm, higher = more signal.
Experiment [12] can be described thus: probe aDKK1 binding to arrayed compounds – biochemical, biotinylated probe, 635/667 nm fluorescence, primary screen (AID 1099).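 Also: score merges 667nm spot fluorescence with signal to noise across triplicate slides; reference of the scale not given here.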 The following applies: small-molecule microarray, higher = more signal.
Experiment [13] can be described thus: probe aCHRDL2 binding to arrayed compounds – biochemical, biotinylated probe, 635/667 nm fluorescence, primary screen (AID 1100). The note with it: small-molecule microarray, higher = more signal.
Experiment [14] can be described thus: change in splice reporter luminescence, either direction, cell-based, HEK293, spliceosome inhibition project, primary screen (AID 1101).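 Also: HEK293 cells carrying a splicing-competent luciferase reporter gene; test concentration not given here.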 The note with it: HEK293 splicing luciferase reporter, 24 h, higher = more signal, called active from +8 up or from −8 down. Background: Reporter assays use an easily measured gene product as a stand-in for the process of interest.

The target in experiment [15] is Fibroblast growth factor 10 (Homo sapiens) (UniProt O15520). The experiment can be described thus: compounds binding fibroblast growth factor 10 – biochemical, small-molecule microarray, 635 nm fluorescence, primary screen (AID 1102). The following applies: FGF10 binding, fluorescence 635 nm, higher = more signal.
The test system of experiment [16] is glycogen synthase kinase-3 (GSK3A per assay name; protocol says GSK3B). The experiment can be described thus: compounds binding glycogen synthase kinase-3 – biochemical, small-molecule microarray, 635 nm fluorescence, GSK3A, primary screen (AID 1103). Also: the record names both GSK3A and GSK3B. The note with it: fluorescence 635 nm, higher = more signal.
Experiment [17] has as its target Epidermal growth factor receptor (Homo sapiens) (UniProt P00533). Briefly: compounds binding epidermal growth factor receptor – biochemical, small-molecule microarray, 635 nm fluorescence, primary screen (AID 1104).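 Also: score merges 667 nm emission intensity with spot signal to noise over triplicate slides.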 The note with it: EGFR binding, higher = more signal.
For experiment [18], the target named is Follistatin-related protein 3 (Homo sapiens) (UniProt O95633). Briefly: compounds binding follistatin-related protein 3 – biochemical, small-molecule microarray, 635 nm fluorescence, primary screen (AID 1105).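 Also: score merges emission near 667 nm and signal to noise per printed spot across three slides.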 The note with it: FSTL3 binding, higher = more signal.
Experiment [19] addresses Dickkopf-related protein 1 (Homo sapiens) (UniProt O94907). The experiment can be described thus: small molecules binding DKK1 protein – biochemical, small-molecule microarray, 635 nm fluorescence scan, primary screen (AID 1106).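 Also: score merges emission near 667 nm with signal to noise over three replicate slides.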 The following applies: higher = more signal.
The subject of experiment [20] is Inhibin beta A chain (activin A). The experiment can be described thus: small molecules binding activin A – biochemical, small-molecule microarray, 635 nm fluorescence scan, primary screen (AID 1107).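 Also: mouse activin A protein probed at 4.33 µg/mL on printed slides; score merges bound-protein fluorescence near 667 nm with spot signal-to-noise.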 The note with it: INHBA, higher = more signal.

Drawing on PubChem BioAssay, this text covers composite z-score and z-score for 8 compounds.

The source made the active and inactive calls.

Torsin-1A-interacting protein 2 (Homo sapiens), sequence (Q8NFQ8 whole entry, looked up): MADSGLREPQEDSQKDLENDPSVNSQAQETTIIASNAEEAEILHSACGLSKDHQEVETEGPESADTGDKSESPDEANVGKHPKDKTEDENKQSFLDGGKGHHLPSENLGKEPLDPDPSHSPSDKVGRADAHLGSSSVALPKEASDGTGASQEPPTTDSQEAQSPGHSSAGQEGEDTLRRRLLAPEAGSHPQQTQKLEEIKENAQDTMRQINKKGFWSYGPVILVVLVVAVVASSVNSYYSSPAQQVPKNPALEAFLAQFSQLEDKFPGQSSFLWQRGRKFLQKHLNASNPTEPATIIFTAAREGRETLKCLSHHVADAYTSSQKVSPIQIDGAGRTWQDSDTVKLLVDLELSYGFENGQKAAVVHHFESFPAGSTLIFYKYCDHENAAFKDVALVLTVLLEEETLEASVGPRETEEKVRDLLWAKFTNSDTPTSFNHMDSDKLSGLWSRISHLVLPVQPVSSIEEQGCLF
Follistatin-related protein 3 (Homo sapiens), sequence (O95633 whole entry, looked up): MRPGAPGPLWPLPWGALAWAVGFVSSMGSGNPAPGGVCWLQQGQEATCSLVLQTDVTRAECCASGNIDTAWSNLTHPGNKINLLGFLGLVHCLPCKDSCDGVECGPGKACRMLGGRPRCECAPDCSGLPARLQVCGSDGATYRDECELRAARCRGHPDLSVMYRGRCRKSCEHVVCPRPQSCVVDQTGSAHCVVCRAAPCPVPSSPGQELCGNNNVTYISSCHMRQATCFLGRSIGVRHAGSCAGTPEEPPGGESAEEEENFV
Epidermal growth factor receptor (Homo sapiens), sequence (P00533 whole entry, looked up): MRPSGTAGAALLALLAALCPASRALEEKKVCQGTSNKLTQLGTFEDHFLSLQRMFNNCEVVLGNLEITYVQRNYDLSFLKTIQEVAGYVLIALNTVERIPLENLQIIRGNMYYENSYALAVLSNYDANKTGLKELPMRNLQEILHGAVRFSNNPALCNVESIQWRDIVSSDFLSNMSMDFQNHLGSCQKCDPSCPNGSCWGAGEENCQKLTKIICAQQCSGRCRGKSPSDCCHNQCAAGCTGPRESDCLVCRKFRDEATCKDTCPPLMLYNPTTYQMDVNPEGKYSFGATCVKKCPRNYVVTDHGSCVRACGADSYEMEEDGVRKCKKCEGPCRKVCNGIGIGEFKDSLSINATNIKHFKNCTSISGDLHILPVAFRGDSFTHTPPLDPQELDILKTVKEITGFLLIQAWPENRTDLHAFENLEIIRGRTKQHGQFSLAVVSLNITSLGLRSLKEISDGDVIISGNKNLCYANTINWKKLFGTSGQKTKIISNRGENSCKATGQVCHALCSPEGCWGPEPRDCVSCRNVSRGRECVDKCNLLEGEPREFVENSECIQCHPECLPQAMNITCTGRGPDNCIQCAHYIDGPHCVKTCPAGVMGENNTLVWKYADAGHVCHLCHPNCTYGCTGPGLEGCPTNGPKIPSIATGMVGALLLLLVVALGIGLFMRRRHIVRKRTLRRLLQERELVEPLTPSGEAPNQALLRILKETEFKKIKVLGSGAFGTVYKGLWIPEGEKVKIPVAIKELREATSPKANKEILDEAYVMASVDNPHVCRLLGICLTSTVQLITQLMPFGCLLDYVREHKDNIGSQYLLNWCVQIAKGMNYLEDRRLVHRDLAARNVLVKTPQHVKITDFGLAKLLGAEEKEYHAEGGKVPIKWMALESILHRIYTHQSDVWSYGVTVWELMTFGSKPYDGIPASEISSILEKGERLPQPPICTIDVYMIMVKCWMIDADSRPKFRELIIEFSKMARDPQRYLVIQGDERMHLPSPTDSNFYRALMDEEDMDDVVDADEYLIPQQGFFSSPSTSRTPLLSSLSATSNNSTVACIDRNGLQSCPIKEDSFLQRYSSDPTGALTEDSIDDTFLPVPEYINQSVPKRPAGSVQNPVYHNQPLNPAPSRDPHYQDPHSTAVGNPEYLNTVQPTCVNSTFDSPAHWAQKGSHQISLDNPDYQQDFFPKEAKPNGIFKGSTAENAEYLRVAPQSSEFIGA
Neurogenic locus notch homolog protein 3 (Homo sapiens), sequence (Q9UM47 whole entry, looked up): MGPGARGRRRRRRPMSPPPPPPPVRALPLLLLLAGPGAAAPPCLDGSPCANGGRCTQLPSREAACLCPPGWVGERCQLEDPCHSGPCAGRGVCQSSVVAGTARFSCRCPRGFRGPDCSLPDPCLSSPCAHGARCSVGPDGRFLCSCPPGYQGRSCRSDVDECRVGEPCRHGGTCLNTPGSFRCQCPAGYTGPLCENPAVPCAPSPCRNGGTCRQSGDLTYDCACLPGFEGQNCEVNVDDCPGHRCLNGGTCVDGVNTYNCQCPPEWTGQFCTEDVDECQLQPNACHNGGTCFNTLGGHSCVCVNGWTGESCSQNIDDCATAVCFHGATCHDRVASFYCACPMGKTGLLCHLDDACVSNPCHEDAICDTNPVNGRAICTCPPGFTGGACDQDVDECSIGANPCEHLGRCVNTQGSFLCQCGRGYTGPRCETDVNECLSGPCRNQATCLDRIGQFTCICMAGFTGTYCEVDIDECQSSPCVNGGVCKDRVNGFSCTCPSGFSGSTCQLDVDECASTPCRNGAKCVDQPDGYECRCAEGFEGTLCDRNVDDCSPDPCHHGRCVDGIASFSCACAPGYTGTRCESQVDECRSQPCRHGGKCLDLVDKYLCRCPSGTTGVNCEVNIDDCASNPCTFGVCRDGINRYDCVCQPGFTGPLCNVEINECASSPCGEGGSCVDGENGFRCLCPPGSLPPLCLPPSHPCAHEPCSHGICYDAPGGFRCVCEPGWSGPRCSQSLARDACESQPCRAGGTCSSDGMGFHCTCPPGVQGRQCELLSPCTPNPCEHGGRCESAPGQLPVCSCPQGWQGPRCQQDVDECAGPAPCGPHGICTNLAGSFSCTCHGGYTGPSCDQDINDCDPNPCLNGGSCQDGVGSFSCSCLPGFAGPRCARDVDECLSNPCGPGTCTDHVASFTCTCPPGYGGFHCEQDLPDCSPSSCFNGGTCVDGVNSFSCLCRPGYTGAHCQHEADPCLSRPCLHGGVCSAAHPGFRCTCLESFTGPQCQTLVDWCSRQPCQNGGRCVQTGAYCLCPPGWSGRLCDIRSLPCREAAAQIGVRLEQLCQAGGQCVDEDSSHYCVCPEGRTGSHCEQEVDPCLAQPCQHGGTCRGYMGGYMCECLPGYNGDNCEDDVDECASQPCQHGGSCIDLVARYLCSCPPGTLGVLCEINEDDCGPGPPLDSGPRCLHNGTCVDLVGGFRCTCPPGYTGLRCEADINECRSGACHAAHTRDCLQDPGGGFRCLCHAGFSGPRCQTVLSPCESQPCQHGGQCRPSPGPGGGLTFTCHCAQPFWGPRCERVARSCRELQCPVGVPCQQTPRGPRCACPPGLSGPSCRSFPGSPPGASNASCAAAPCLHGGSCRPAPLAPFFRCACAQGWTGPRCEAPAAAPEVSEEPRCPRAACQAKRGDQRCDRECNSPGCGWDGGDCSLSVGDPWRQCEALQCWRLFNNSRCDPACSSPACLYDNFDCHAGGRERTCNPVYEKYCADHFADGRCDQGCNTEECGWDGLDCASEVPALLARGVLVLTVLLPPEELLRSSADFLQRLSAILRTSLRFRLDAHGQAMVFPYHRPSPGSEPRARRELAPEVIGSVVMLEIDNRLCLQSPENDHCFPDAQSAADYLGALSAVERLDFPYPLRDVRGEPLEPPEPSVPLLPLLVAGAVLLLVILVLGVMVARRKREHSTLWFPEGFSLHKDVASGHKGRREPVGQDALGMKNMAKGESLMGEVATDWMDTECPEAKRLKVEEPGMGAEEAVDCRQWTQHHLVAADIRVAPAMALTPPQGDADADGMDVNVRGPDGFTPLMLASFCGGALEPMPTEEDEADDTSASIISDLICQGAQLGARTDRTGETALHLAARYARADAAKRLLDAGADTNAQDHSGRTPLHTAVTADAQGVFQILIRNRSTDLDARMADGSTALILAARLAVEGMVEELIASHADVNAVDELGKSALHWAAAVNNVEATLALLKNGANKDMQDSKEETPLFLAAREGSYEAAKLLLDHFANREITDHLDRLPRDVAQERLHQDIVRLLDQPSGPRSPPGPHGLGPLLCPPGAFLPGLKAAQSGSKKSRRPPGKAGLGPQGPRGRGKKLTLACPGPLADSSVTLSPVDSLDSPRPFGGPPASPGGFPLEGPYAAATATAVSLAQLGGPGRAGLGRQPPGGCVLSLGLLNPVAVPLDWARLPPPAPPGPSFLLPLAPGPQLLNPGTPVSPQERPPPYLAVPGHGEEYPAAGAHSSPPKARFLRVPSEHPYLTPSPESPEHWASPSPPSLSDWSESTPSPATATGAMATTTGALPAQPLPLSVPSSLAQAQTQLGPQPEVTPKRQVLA
Fibroblast growth factor 10 (Homo sapiens), sequence (O15520 whole entry, looked up): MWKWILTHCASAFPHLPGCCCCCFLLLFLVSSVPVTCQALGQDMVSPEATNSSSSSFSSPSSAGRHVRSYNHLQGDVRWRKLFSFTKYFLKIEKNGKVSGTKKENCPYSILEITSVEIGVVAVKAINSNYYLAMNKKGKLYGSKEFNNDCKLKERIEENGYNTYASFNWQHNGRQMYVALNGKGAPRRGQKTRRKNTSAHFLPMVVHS
Dickkopf-related protein 1 (Homo sapiens), sequence (O94907 whole entry, looked up): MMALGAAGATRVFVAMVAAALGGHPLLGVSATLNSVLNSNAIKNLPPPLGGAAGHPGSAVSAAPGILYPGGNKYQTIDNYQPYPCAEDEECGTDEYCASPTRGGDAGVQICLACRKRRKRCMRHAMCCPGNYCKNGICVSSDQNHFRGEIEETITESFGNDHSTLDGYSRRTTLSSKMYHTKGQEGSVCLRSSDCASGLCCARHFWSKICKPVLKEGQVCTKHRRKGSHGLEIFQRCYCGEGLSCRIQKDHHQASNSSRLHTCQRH

As for `Cc1ccc(N2C(=O)c3ccccc3[C@@H](C(=O)NCC(F)(F)F)[C@@H]2c2ccc(CO)cc2)nc1`, the composite z-score in experiment [1] was -0.359; in [5], -0.338; in [7] it was 0.0143; in experiment [8], -2.15; in [9], -1.01; in experiment [10] it was -0.157. Further, the composite z-score in experiment [11] was 1.72; in experiment [12] it was 0.476; in experiment [13], 1.22; in experiment [15], -1.15; in experiment [16] it was -1.18; in [17], -2.69. For the same compound, the composite z-score is -1.83 in experiment [18], -1.69 in experiment [19] and -1.57 in [20]. The z-score in [2] was -0.678 (inactive); in experiment [3] it was -1.24 (inactive); in [4], 3.03 (inactive); in experiment [6], 1.08 (inactive); in experiment [14], -1.08 (inactive).
In the case of `C=C(CCCC)/C(=C/C[C@H](OC(=O)c1ccncc1)c1cccc(OCCO)c1)c1cc(C(=O)OC)ccc1OC`, the composite z-score in experiment [1] is 1.4; in experiment [5] it was 1.23; in [7], -0.174; in experiment [8], 1.08; in experiment [9], 0.966; in experiment [10] it was -0.112. The composite z-score in [11] was 0.169; in [12] it was -0.166; in experiment [13], -0.0107; in experiment [15] it was 1.04; in experiment [16], 0.174; in experiment [17], -0.218. Besides, the composite z-score is 0.611 in experiment [18], 0.347 in experiment [19] and 0.868 in experiment [20]. The z-score in experiment [2] was 0.15 (inactive); in [3] it was -0.323 (inactive); in experiment [4] it was 2.82 (inactive); in [6] it was 1.94 (inactive); in [14] it was -1.37 (inactive).
Regarding `O=C(CS)NCCCCCCNC(=O)[C@@H]1C[C@@H]2C(=O)N[C@@H](Cc3ccccc3)C(=O)N2[C@@H]1c1ccc(O)cc1`, the composite z-score in experiment [1] was 1.53; in experiment [5] it was 2.97; in experiment [7], -0.0741; in experiment [8], 0.652; in experiment [9], 1.16; in experiment [10], -0.0271. The composite z-score in [11] is 1.6; in [12], -0.0356; in [13], 0.307; in experiment [15], 1.03; in [16], 1.32; in experiment [17] it was 0.411. Further, the composite z-score in [18] turned out to be 1.19; in experiment [19], 1.18; in experiment [20], 0.617. Besides, the z-score was 0.205 (inactive) in [2]; 1.52 (inactive) in [3]; 1.99 (inactive) in experiment [4]; 0.988 (inactive) in [6]; -0.376 (inactive) in [14].
Turning to `Cc1ccc(N2C(=O)c3ccccc3[C@](C)(C(=O)O)[C@@H]2c2ccc(CO)cc2)nc1`, the composite z-score in [1] was -1.11; in experiment [5], -1.18; in [7], -0.15; in experiment [8] it was -2.06; in [9], -1.17; in experiment [10], -0.427. Besides, the composite z-score in [11] was -0.445; in [12], -0.322; in experiment [13], 0.365; in experiment [15], -0.883; in experiment [16] it was -1.45; in [17] it was -2.18. For the same compound, the figures for the composite z-score in experiment [18], in experiment [19] and in experiment [20] were -1.21, -0.967 and -0.292, respectively. The z-score in experiment [2] was 0.508 (inactive); in [3], -0.633 (inactive); in experiment [4] it was 0.653 (inactive); in experiment [6], 1.62 (inactive); in experiment [14], 0.763 (inactive).
Consider `C=CC[C@@]12N=C(c3ccc(OCCCO)cc3)O[C@@H]1c1ccccc1CN(Cc1ccccc1)C2=O`, for which the composite z-score in experiment [1] was found to be 1.54; in experiment [5], 2.86; in [7], 0.258; in experiment [8] it was 0.347; in experiment [9] it was 0.7; in [10] it was 0.0122. The composite z-score in experiment [11] is 1.67; in [12], 0.761; in experiment [13], 0.757; in experiment [15] it was 0.623; in experiment [16], 1.28; in experiment [17], -0.0152. The composite z-score was 0.0791 in experiment [18], 0.191 in [19] and 1.01 in [20]. In addition, the z-score in experiment [2] is -0.127 (inactive); in experiment [3], -3.56 (inactive); in [4], 5.67 (inactive); in experiment [6] it was 1.1 (inactive); in experiment [14], -0.291 (inactive).
`O=C/C=C/c1ccccc1Cl`: the composite z-score in experiment [1] was -0.284; in [5], 0.54; in experiment [7] it was -0.0336; in experiment [8] it was -0.479; in experiment [9], -0.709; in experiment [10] it was -0.18. In addition, the composite z-score in experiment [11] is 1.67; in [12] it was 0.265; in experiment [13], 0.405; in experiment [15], 0.0974; in experiment [16] it was -0.71; in [17], -0.336. Besides, the composite z-score in [18] was -0.62; in experiment [19], -0.485; in [20], 0.325. For the same compound, the z-score is 1.68 (inactive) in experiment [2]; -11 (active) in experiment [3]; -0.6 (inactive) in experiment [4]; 0.0791 (inactive) in [6]; 0.0402 (inactive) in experiment [14].
In the case of `COC(=O)[C@@]1(Cc2ccccc2)[C@H]2c3cc(C(=O)N4CCCC4)n(CCN4CNCC4=O)c3C[C@H]2CN1C(=O)c1ccccc1`, the composite z-score is -0.337 in [1]; 1.93 in experiment [5]; 0.154 in experiment [7]; -0.113 in experiment [8]; 0.494 in experiment [9]; -0.013 in experiment [10]. In addition, the composite z-score was found to be 0.0939 in experiment [11]; 0.862 in [12]; 0.904 in [13]; 0.0557 in experiment [15]; 0.77 in experiment [16]; 0.0908 in [17]. The composite z-score was 0.47 in experiment [18], -0.292 in [19] and 1.05 in experiment [20]. Further, the z-score in experiment [2] is -0.465 (inactive); in experiment [3], 0.826 (inactive); in [4], -0.153 (inactive); in experiment [6], -0.0756 (inactive); in experiment [14], 2.52 (inactive).
In the case of `O=C1OCCC/C=C\[C@H]2OC34C=CCN(CCN5CCOCC5)C(=O)[C@H]3N(CCCCCO)C(=O)[C@@H]4C12` (stereo not given in full), the composite z-score in experiment [1] is -0.706; in [5] it was -0.701; in experiment [7] it was -0.221; in experiment [8], -0.987; in experiment [9], 0.0233; in experiment [10], -0.281. The composite z-score in experiment [11] was 1.52; in experiment [12], -0.413; in experiment [13], -0.0252; in experiment [15], -0.81; in experiment [16] it was -0.188; in experiment [17], -1.33. Besides, the composite z-score in [18] was -0.762; in [19], -0.333; in experiment [20], 0.966. Further, the z-score is -0.114 (inactive) in [2]; -0.359 (inactive) in [3]; -0.824 (inactive) in [4]; -0.763 (inactive) in experiment [6]; -0.755 (inactive) in [14].
